Consider 9 compounds from PubChem BioAssay AID1117300 (National Center for Advancing Translational Sciences (NCATS), 2015).

Calls of active or inactive are those of the source. The call rests on the fitted dose curve.

For the experiment the following is noted: Ebola virus entry assay, ratio channel readout.
Consider `CC[C@H]1OC(=O)[C@H](C)[C@@H](O[C@H]2C[C@@](C)(OC)[C@@H](O)[C@H](C)O2)C(C)[C@@H](O[C@@H]2O[C@H](C)C[C@H](N(C)C)[C@@H]2O)[C@](C)(OC)C[C@@H](C)C(=O)[C@H](C)[C@@H](O)[C@]1(C)O` (some centres undefined), for which the outcome was inactive.

As for `CC[C@]1(O)C[C@@H]2CN(CCc3c([nH]c4ccccc34)[C@@](C(=O)OC)(c3cc4c(cc3OC)N(C)[C@H]3[C@@](O)(C(=O)OC)[C@H](OC(C)=O)[C@]5(CC)C=CCN6CC[C@]43[C@@H]65)C2)C1`, the AC50 is 0.122 µM (active).

As for `CCCCc1oc2ccc(NS(C)(=O)=O)cc2c1C(=O)c1ccc(OCCCN(CCCC)CCCC)cc1`, the AC50 is 3.85 µM (active).

For `CO[C@H]1C[C@@H]2CC[C@@H](C)[C@@](O)(O2)C(=O)C(=O)N2CCCC[C@@H]2C(=O)O[C@H]([C@@H](C)C[C@@H]2CC[C@H](O)[C@H](OC)C2)CC(=O)[C@H](C)C=C(C)[C@@H](O)[C@@H](OC)C(=O)[C@H](C)C[C@H](C)C=CC=CC=C1C`, the outcome was inactive.

Regarding `C[C@]12CC[C@@H]3c4ccc(O)cc4C[C@@H](CCCCCCCCCS(=O)CCCC(F)(F)C(F)(F)F)[C@H]3[C@@H]1CC[C@@H]2O` (some centres undefined), the result was inactive.

As to `CC[C@H]1OC(=O)[C@H](C)[C@@H](O[C@H]2C[C@@](C)(OC)[C@@H](O)[C@H](C)O2)[C@H](C)[C@@H](O[C@@H]2O[C@H](C)C[C@H](N(C)C)[C@@H]2O)[C@](C)(O)C[C@@H](C)CN(C)[C@H](C)[C@@H](O)[C@]1(C)O`, the AC50 was 6.11 µM (active).

For the compound `CC[C@]1(O)C[C@H]2CN(CCc3c([nH]c4ccccc34)[C@@](C(=O)OC)(c3cc4c(cc3OC)N(C=O)[C@H]3[C@@](O)(C(=O)OC)[C@H](OC(C)=O)[C@]5(CC)C=CCN6CC[C@]43[C@@H]65)C2)C1`, the AC50 was 0.153 µM (active).

Consider `C[C@@H]1O[C@@H](O[C@H]2CC[C@@]3(C)[C@H](CC[C@@H]4[C@H]3C[C@@H](O)[C@]3(C)[C@@H](C5=CC(=O)OC5)CC[C@]43O)C2)C[C@H](O)[C@@H]1O[C@H]1C[C@H](O)[C@H](O[C@H]2C[C@H](O)[C@@H](O)[C@@H](C)O2)[C@H](C)O1` (stereo in doubt), for which the result was inactive.

Regarding `CN(C)CCOc1ccc(/C(=C(/CCCl)c2ccccc2)c2ccccc2)cc1`, the AC50 is 1.09 µM (active).
